For 31 molecules, Potency results are on record in PubChem BioAssay (NCATS).

Molecules are shown by their SMILES. Inconclusive results are not listed. A call without a number means that no potency is given here. The source made the active and inactive calls. The call rests on the fitted dose curve; in most records, active means well fitted cell-killing curve with a large enough effect; inconclusive means small, poorly fitted or top-dose-only effect; inactive means flat fitted curve, though single readings scatter.
Potency means the concentration at half of the fitted maximal effect.

The test can be described thus: qHTS of pediatric cancer cell lines to identify multiple opportunities for drug repurposing: Confirmatory screen for BT-12 cells (AID 1347112).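 Further: viability read after 48 h of compound exposure; nearly all actives have a fitted effect of over 55% in size.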 Particulars: BT-12 rhabdoid tumor cells, viability; series mostly up to 45.9 µM. The text has this: Drug repurposing or repositioning has been offered as a strategy for drug development in oncology programs. This approach has special potential for childhood cancers and other rare or orphan diseases, where the expected return on new drug development has been a disincentive to pharmaceuticals.
In this project we exploit the poly-pharmacology of drugs to discover new indications via phenotypic screening of a panel of 19 well-characterized cell lines derived from solid tumors seen in children and adolescents. The goal is to identify approved drugs with previously unrecognized anticancer properties that has the potential to reveal new mechanisms and biological processes involved in carcinogenesis or drug resistance. We employed a titration-based paradigm (quantitative high-throughput screening or qHTS), where all compounds were tested at multiple concentrations for their effect on cell viability. Concentration-response curves (CRCs) were derived directly from the primary screen, and both potency and efficacy values were used to identify compounds with robust bioactivity profiles. We screened the NIH Chemical Genomics Center (NCGC) Pharmaceutical Collection (NPC) and Mechanism Interrogation Plate (MIPE) small molecule collections of approved and investigational compounds against these cell lines; and measured metabolically active cells after 48 hours of compound treatment as a proxy for cell viability.
Assay Submitter: Nathalia J. Martinez, National Center for Advancing Translational Sciences, National Institutes of Health, Rockville, MD, USA; email: natalia.martinez@nih.gov
[1] Shen, M et al. Quantitative high-throughput phenotypic screening of pediatric cancer cell lines identifies multiple opportunities for drug repurposing. Oncotarget 2017 Dec 19;9(4):4758-4772. PMID 29435139.
The cells were obtained from University of North Carolina (UNC), Pediatric Preclinical Testing Program (PPT), and Coriell Institute (CI).
qHTS cell viability assay:
Cells were assayed in growth media at a density of 500-1,000 cells/well. Five microliters of cells were dispensed into 1,536-well, white, solid-bottom, TC-treated plates (Greiner Bio One) using a multidrop dispenser and incubated at 37 degrees C, 5% CO2, under a humidified atmosphere for 5 hours. Twenty-three nanoliters of compounds and controls (neutral control DMSO or positive control bortezomib at final concentration of 2.3 µM) were subsequently transferred by Kalypsys pintool. For primary screens, the MIPE collection was tested at 11-point dilutions (final concentrations range from 0.78 nM to 46 µM) and the NPC collection at 8-point dilutions (final concentrations range from 0.59 nM to 46 µM). Compounds tested in follow-up screens were assayed at 11-point dilutions. Cells were incubated for 48 hours, followed by addition of 3 µL of CellTiter-Glo (Promega). After a 15 min incubation at room temperature, samples were analyzed for luminescence intensity using a ViewLux High-throughput CCD imager equipped with clear filters.
Take `COC(=O)Nc1nc2ccc(C(=O)c3ccccc3)cc2[nH]1`: the Potency was 4.14 µM (active).
As for `Cn1nnc2c(C(N)=O)ncn2c1=O`, the entry is “inactive”; as for `COc1ccc(C(=O)CC(=O)c2ccc(C(C)(C)C)cc2)cc1`, “inactive”.
With `COc1cc(NCc2ccc3nc(N)nc(N)c3c2C)cc(OC)c1OC` the figure was 3.29 µM (active); with `CO[C@@]12[C@H](COC(N)=O)C3=C(C(=O)C(C)=C(N)C3=O)N1C[C@@H]1N[C@@H]12`, 16.5 µM (active).
With `CCC(=O)O[C@]1(C(=O)CCl)[C@@H](C)C[C@H]2[C@@H]3CCC4=CC(=O)C=C[C@]4(C)[C@@]3(F)[C@@H](O)C[C@@]21C` the entry was “inactive”; with `Nc1nc(N)nc(-c2cc(Cl)ccc2Cl)n1`, “inactive”.
For `COc1cc([C@@H]2c3cc4c(cc3[C@H](O)[C@H]3COC(=O)[C@H]23)OCO4)cc(OC)c1OC`, the Potency was 0.0522 µM (active).
Turning to `COc1cc2c(Nc3ccc(Br)cc3F)ncnc2cc1OCC1CCN(C)CC1`, the Potency result is “inactive”.
As for `CC(C)(C)C(=O)OCOP(=O)(COCCn1cnc2c(N)ncnc21)OCOC(=O)C(C)(C)C`, the figure is 16.5 µM (active); as for `N=C(N)c1ccc(OCCCCCOc2ccc(C(=N)N)cc2)cc1`, 3.29 µM (active).
As for `CC1CC2C3CCC4=CC(=O)C=C[C@]4(C)[C@@]3(F)[C@@H](O)C[C@]2(C)[C@@]1(O)C(=O)CO` (stereo partly specified), the entry is “inactive”; as for `Nc1[nH]c(=O)ncc1F`, “inactive”.
For `CNNCc1ccc(C(=O)NC(C)C)cc1`, the Potency result is “inactive”.
As for `Nc1nc(N)c2nc(CNc3ccc(C(=O)NC(CCC(=O)O)C(=O)O)cc3)cnc2n1` (stereo unspecified), the figure is 0.928 µM (active).
As for `CCC(=O)O[C@]1(C(=O)SCF)[C@H](C)C[C@H]2[C@@H]3C[C@H](F)C4=CC(=O)C=C[C@]4(C)[C@@]3(F)[C@@H](O)C[C@@]21C`, the Potency entry is “inactive”.
For the molecule `S=P(N1CC1)(N1CC1)N1CC1`, the Potency result was “inactive”.
Regarding `CNCC[C@H](Oc1cccc2ccccc12)c1cccs1`, the Potency entry was “inactive”.
With `CNS(=O)(=O)CCc1ccc2[nH]cc(C3CCN(C)CC3)c2c1` the entry was “inactive”.
For the molecule `CCOC(=O)[C@H](CCc1ccccc1)N[C@H]1CS[C@H](c2cccs2)CN(CC(=O)O)C1=O`, the Potency result is “inactive”.
With `C[C@@H](CN1CC(=O)NC(=O)C1)N1CC(=O)NC(=O)C1`, the Potency result is “inactive”.
With `CC(C)C[C@H](NC(=O)[C@H](CCc1ccccc1)NC(=O)CN1CCOCC1)C(=O)N[C@@H](Cc1ccccc1)C(=O)N[C@@H](CC(C)C)C(=O)[C@@]1(C)CO1` the figure was 0.165 µM (active); with `CC(C)(C#N)c1cc(Cn2cncn2)cc(C(C)(C)C#N)c1`, “inactive”; with `C[C@@H]1C[C@H]2[C@@H]3CCC4=CC(=O)C=C[C@]4(C)[C@@]3(Cl)[C@@H](O)C[C@]2(C)[C@@]1(OC(=O)c1ccco1)C(=O)CCl`, 5.85 µM (active).
For the molecule `CCCCOc1ccc(CC(=O)NO)cc1`, the Potency result was “inactive”.
On to `CS(=O)(=O)c1ccc([C@@H](O)[C@@H](CO)NC(=O)C(Cl)Cl)cc1`, for which the Potency result is “inactive”.
For the molecule `COc1ccc(-c2ccc3cc(C(=O)O)ccc3c2)cc1C12CC3CC(CC(C3)C1)C2`, the Potency entry was “inactive”.
Regarding `CN(C)c1ccc(C(=C2C=CC(=[N+](C)C)C=C2)c2ccc(N(C)C)cc2)cc1`, the Potency was 2.33 µM (active).
As for `CCOC(=O)c1ccc(C#Cc2ccc3c(c2)C(C)(C)CCS3)nc1`, the entry is “inactive”; as for `CC(C)NCC(O)c1ccc(NS(C)(=O)=O)cc1` (stereo unspecified), “inactive”.
Take `O=NN(CCCl)C(=O)NC1CCCCC1`: the Potency entry was “inactive”.
